In PubChem BioAssay (NCATS):
Records with an inconclusive call do not appear. Activity calls are given as the source filed them. Calls follow the shape of the dose curve; as a rule, active = well fitted inhibition curve with a large enough effect; inconclusive = small, poorly fitted or top-dose-only effect; inactive = flat fitted curve, though single readings scatter.

Tests used:
Test in all cases: qHTS profiling for inhibitors of Plasmodium falciparum proliferation (AID 504749); also: nearly all actives have a fitted effect of over 60% in size
Details in all cases: P. falciparum in erythrocytes, SYBR Green DNA, 72 h; series mostly up to 12.8 µM
[1] = test system: CP250
Procedure, shortened: (§1)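 SYBR Green fluorescence of parasite DNA, read after lysis and overnight dark incubation, measured growth over 72 h in erythrocyte culture at 0.3% parasitemia and 2.5% hematocrit. Data normalised to DMSO and 0.29 uM artemisinin, with plate-drift correction.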

[2] = test system: CP252
Procedure, shortened: as §1

[3] = test system: CP256
Procedure, shortened: as §1

[4] = test system: CP260
Procedure, shortened: as §1

[5] = test system: CP262
Procedure, shortened: as §1

[6] = test system: CP265
Procedure, shortened: as §1

[7] = test system: CP266
Procedure, shortened: as §1

[8] = test system: CP268
Procedure, shortened: as §1

[9] = test system: CP269
Procedure, shortened: as §1

[10] = test system: CP286
Procedure, shortened: as §1

[11] = test system: CP291
Procedure, shortened: as §1

[12] = test system: CP297
Procedure, shortened: as §1

[13] = test system: CP305
Procedure, shortened: as §1

[14] = test system: CP315
Procedure, shortened: as §1

[15] = test system: CP325
Procedure, shortened: as §1

[16] = test system: CP329
Procedure, shortened: as §1

[17] = test system: CP335
Procedure, shortened: as §1

[18] = test system: DIV14
Procedure, shortened: as §1

[19] = test system: DIV17
Procedure, shortened: as §1

[20] = test system: DIV30
Procedure, shortened: as §1

[21] = test system: Dd2
Procedure, shortened: as §1

[22] = test system: ECU
Procedure, shortened: as §1

[23] = test system: FAB9
Procedure, shortened: as §1

[24] = test system: GB4
Procedure, shortened: as §1

[25] = test system: HB3
Procedure, shortened: as §1

[26] = test system: ICS
Procedure, shortened: as §1

[27] = test system: JCK
Procedure, shortened: as §1

[28] = test system: N140
Procedure, shortened: as §1

[29] = test system: P93_24
Procedure, shortened: as §1

[30] = test system: P94_40
Procedure, shortened: as §1

[31] = test system: PAD
Procedure, shortened: as §1

[32] = test system: PC15
Procedure, shortened: as §1

[33] = test system: PC26
Procedure, shortened: as §1

[34] = test system: PC49
Procedure, shortened: as §1

[35] = test system: SC27B
Procedure, shortened: as §1

[36] = test system: TAB109
Procedure, shortened: as §1

[37] = test system: TAB113
Procedure, shortened: as §1

[38] = test system: TAB165
Procedure, shortened: as §1

[39] = test system: W2
Procedure, shortened: as §1

Measured: Potency

O=C(O)[C@@H]1CCCN1
inactive: all assays above
